Screening results (PubChem BioAssay)
Marburg entry inh: Marburg virus entry inhibition; Potency, µM (titrated, usually from 37.8 µM), for the others: at the top dose activity change, negative = inhibition, most hits filed as inhibitors; Marburg virus pseudotyped entry inhibition, cell reporter; 300,000 compounds, 1.8% hits; calls by dose curve; tested in HEK293 cells; further: potency means the concentration at half of the fitted maximal effect
VACV Venus inh: inhibitors of vaccinia virus (Venus reporter); Vaccinia virus Venus reporter expression, fluorescence; Potency, µM (series often up to 36.5 µM), for inactives: top-dose activity change, negative = inhibition, usual class: inhibitors; 330,000 compounds, 0.46% hits; calls by dose curve; tested in A549 cells; further: potency means the concentration at half of the fitted maximal effect; nearly all actives have a fitted effect of over 30% in size
HCMV antiviral: blocks human cytomegalovirus replication | HFF cells, HCMV-luciferase reporter, 72 h; hits give low values | activity change, negative = inhibition, % at 57.5 µM | 410,000 compounds, 4.5% hits | AID 1259415; in the data active means activity change below about -60%; inconclusive means no clear call, values can overlap the other calls; inactive means above about -39%
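Two compound doses tested in HFFs infected with HCMV-luciferase, MOI 1 PFU/cell, 72 h at 37C. Lysate luminescence read with OneGlo; data normalized against buffer-only and 10uM Salinomycin inhibitor controls.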
FMDV antiviral: foot and mouth disease virus antiviral activity. FMDV antiviral cell-based qHTS. Potency, µM (highest dose often 57.9 µM), for inactives: at the highest dose activity change, negative = inhibition, usual class: inhibitors. 410,000 compounds, 1.2% hits. AID 1159524; calls by dose curve; tested in HEK293T cells; further: read-out not given here; potency means the concentration at half of the fitted maximal effect; nearly all actives have a fitted effect of over 45% in size
VACV mCherry inh: vaccinia inhibition (mCherry reporter). AID 720579. Potency, µM (titrated, usually from 36.5 µM), for inactives: at the top dose activity change, negative = inhibition, usual class: inhibitors. 310,000 compounds, 0.63% hits. Vaccinia virus mCherry reporter infection, fluorescence; calls by dose curve; tested in A549 cells; further: potency means the concentration at half of the fitted maximal effect; nearly all actives have a fitted effect of over 35% in size
LASV entry inh: blocks Lassa virus binding to or entry into cells; Lassa virus pseudotype entry inhibition, cell reporter; Potency, µM (top dose mostly 37.9 µM), for inactives: at the top dose activity change, negative = inhibition, actives largely listed as inhibitors; 300,000 compounds, 1.2% hits; AID 540256; calls by dose curve; tested in HEK293 cells; further: potency means the concentration at half of the fitted maximal effect; nearly all actives have a fitted effect of over 50% in size
Numbers without * were called inactive; i = inactive; ? = inconclusive; / = not tested or not shown; ! = not active in a repeat; [ ] = another dose, or the depositor's remark. Only some compounds are listed: those with a hit (about 6.5% of all), similar ones and a draw of the others. On the % scale 0 is the no-effect control and ±100 the full control effect.

SMILES	Marburg entry inh	VACV Venus inh	HCMV antiviral	FMDV antiviral	VACV mCherry inh	LASV entry inh
Cc1noc(C(=O)NCc2ccccc2)c1Cl	/	-25.1%	-31.0	0.0%	i	/
C[C@H](CO)N1C[C@H](C)[C@H](CN(C)C(=O)Nc2cccc3ccccc23)Oc2ncc(Br)cc2C1=O	/	/	-17.4	/	/	/
CCOC(=O)N1CCN(C(=O)c2ccc(CS(=O)(=O)c3ccccc3OC)o2)CC1	-12.5%	/	24.0	-18.7%	/	2.2%
O=C(O)c1cc(-c2ccccc2)nc2ccccc12	-3.8%	-13.0%	-38.4	-23.0%	-25.2%	-16.5%
COc1ccc(OC)c(CNC(=O)c2ccc(NC(=O)c3nsc4ccccc34)cc2)c1	/	-10.0%	73.8	5.1%	-8.7%	-13.7%[46.1 µM]
Cc1ccccc1NC(=O)CN1C(=O)NC2(CCCCCCC2)C1=O	-0.3%	-23.2%	-97.5*	-11.1%	-3.5%	4.2%
COc1ccc(/C=C/c2ccnc3ccccc23)c(OC)c1	/	2.1%	/	/	-28.6%	/
O=C(NCCCN1CCN(c2ccccc2F)CC1)c1ccc2nc(Cc3ccccc3)oc2c1	/	-29.4%	-2.8	?	-25.5%	-20.4%[46.1 µM]
Cc1ccc2nc(-c3cc(-c4ccccc4)no3)cn2c1	?	-2.8%	5.4	-48.4%	i	0.891µM*
O=C(Nc1ccc(Cl)cc1Cl)c1cc(S(=O)(=O)N2CCN(c3ccccc3F)CC2)ccc1F	/	-23.3%	-64.6*	-19.1%	-8.1%	10.4%[46.1 µM]
COc1cc(CNc2nc(C)c([N+](=O)[O-])c(C)c2C#N)cc(OC)c1OC	?	-14.8%	40.4	25.1µM*	-3.6%	?
O=C(Nc1ccccc1-c1ccccc1)c1ccc(Cl)c([N+](=O)[O-])c1	7.31µM*	12.6µM*	-32.3	-9.1%	20µM*	23.1µM*
CC1=CC(=O)C(C(C)C)=C/C1=N/OS(=O)(=O)c1ccccc1	/	/	-88.5*	25.1µM*	/	/
Cn1c(=O)oc2cc(S(=O)(=O)Nc3cccc4c3CCCC4)ccc21	0.3%	-5.7%	-90.7*	9.1%	-23.4%	-4.3%
CC(=O)c1c(C(C)=O)c(C)n(Cc2ccc(Cl)cc2)c1C	?	-19.8%	-70.7*	?	?	-21.2%
CCCCCc1c(-c2cccc(OC)c2)ncn1CCc1ccccc1OC	/	-23.2%	-95.4*	28.2µM*	-22.4%	/
COc1ccc(N2CC(NC(=O)C(=O)c3c[nH]c4ccccc34)CC2=O)cc1 (stereo not given)	/	1.2%	44.1	-10.1%	-10.7%	-0.6%[46.1 µM]
CC(C)c1ccc(/C=C2\SC(=O)N(CC(=O)NC3C=CS(=O)(=O)C3)C2=O)cc1 (stereo not given)	/	/	-76.6*	-9.7%	/	/
COCCCNC(=O)CCCn1c(=O)c2ccccc2n(CC(=O)Nc2ccc(C)cc2Cl)c1=O	20.3%[46.1 µM]	-3.1%	-19.4	14.8%	-7.1%	12.2%[46.1 µM]
COc1ccc2c(c1)c(CCN1CCOCC1)c(C)n2C(=O)c1cccc(Cl)c1Cl	?	/	/	/	/	23.1µM*
CCOC(=O)[C@]12Cc3cc4c(cc3[C@H]1N(Cc1ccccc1)C(=O)c1ccccc12)OCO4	/	?	-18.5	-29.4%	11.2µM*!	/
Cc1ccc(-c2nnc(Nc3cccc(O)c3)c3ccccc23)cc1S(=O)(=O)N1CCOCC1	/	-28.0%	-60.9*	-47.6%	-20.0%	?
COC(=O)N1C(=O)[C@](CC(C)C)(c2ccccc2)N1C(=O)OC	/	?	30.2	35.5µM*	-28.4%	/
O=C(Cn1c2ccccc2c(=O)c2ccccc21)N/N=C/c1cc([N+](=O)[O-])ccc1N1CCCCCC1	?	-1.1%	-73.0*	0.9%	-4.7%	-6.2%
COc1ccc(C(=O)CSc2ccc(-c3ccccc3)nn2)cc1	-1.0%	-10.6%	-16.3	-25.6%	i	0.5%
SMILES	Marburg entry inh	VACV Venus inh	HCMV antiviral	FMDV antiviral	VACV mCherry inh	LASV entry inh
O=C(c1ccc(COc2ccccc2Cl)o1)N1CCN(Cc2ccc3c(c2)OCO3)CC1	?	-16.0%	0.7	35.5µM*!	i	?
CCC(=O)N1CCc2cc(Br)cc(S(=O)(=O)CCC(=O)N3CCN(c4cccc(C(F)(F)F)c4)CC3)c21	?	-17.0%	-6.0	0.0%	i	?
O[C@@H]1CO[C@@H](C=Cc2ccccc2)[C@H]1OCc1cccc(Br)c1	-5.3%[14.2 µM]	/	/	/	/	?
CCc1ccccc1NC(=O)CSc1nncn2c1cc1oc(C)cc12	/	-3.1%	-25.0	-2.8%	10.9%	26.5%[46.1 µM]
COc1ccc(OCc2cccc(C(=O)NN)c2)cc1	4.11µM*	-4.5%	104.9	8.91µM*	i	?
CCOc1cc(NS(=O)(=O)CC)c(OCC)cc1NC(=O)c1ccco1	?	/	-77.4*	-6.9%	/	1.4%
CC(C)(C)c1ccc(C(=O)NCCOc2ccccc2F)cc1	?	-19.2%	-69.5*	35.5µM*	-11.9%	?
CN(C)c1ccc(/C=C/c2ccc3ccccc3[n+]2[O-])cc1	/	i	/	/	-8.2%	/
COc1ccc(F)c(CN(C)CC2CCCN(CCc3ccc(F)cc3)C2)c1 (stereo not given)	11.2µM*	-18.6%	-15.1	-15.7%	-8.4%	?
O=C(C[n+]1cccc2cccc(O)c21)c1ccc2ccccc2c1	/	34.8%	/	/	29.9%	/
O=C(NCCc1ccccc1)c1ccc(CSc2nc3ccncc3n2Cc2ccccc2)cc1	-4.1%[46.1 µM]	-12.5%	28.9	-9.0%	-18.2%	?
CCc1ccccc1-n1c(SCC(=O)Nc2ccc(C)cc2)nc2n[nH]c(C)c2c1=N	/	?	-69.1*	?	?	?
COc1ccc(-c2csc3ncnc(Nc4ccc(OC)cc4OC)c23)cc1	/	-1.1%	?	-27.7%	-16.1%	-8.7%[46.1 µM]
C=CCNC(=S)N/N=C/c1ccc(C)cc1C	?	-11.1%	-62.1*	-18.6%	i	?
CN(C)CCCN(C(=O)c1cc2cc([N+](=O)[O-])ccc2s1)c1nc2cc3c(cc2s1)OCCO3	?	12.6µM*	-97.7*	39.8µM*	14.1µM*	?
COc1cccc(NC(=O)N(Cc2c[nH]c3ccccc23)C2CCCCC2)c1	?	-7.7%	39.6	13.2%	-9.5%	-16.0%[46.1 µM]
O=[N+]([O-])c1ccc(-c2cc3ccccc3[nH]2)cc1	/	-7.5%	/	/	6.3%	/
CCOc1ccc(C2NC(=O)NC(C)=C2C(=O)OCc2ccccc2)cc1 (stereo not given)	-1.8%	-18.3%	11.5	?	-19.3%	-43.9%
CCc1c(-c2cccc(OC)c2)ncn1Cc1cccc(-c2ccccc2)c1	/	?	?	31.6µM*	-18.1%	/
COc1ccc(-c2ccc3c(c2)N(C(C)C)C(=O)COC3)cc1	/	/	-8.0	/	/	/
CC(C)Cc1nc(SCC(=O)NCC2CCCO2)c2c(=O)n(C)c(=O)n(C)c2n1 (stereo not given)	/	/	-77.7*	-5.4%	/	/
N#C/C(=C/c1ccccc1[N+](=O)[O-])c1nnc2n1CCCCC2	17.2%	-14.7%	-60.3*	-7.0%	-3.5%	2.6%
Nc1ccc2cc3[nH]c4cc(N)ccc4c3nc2c1	?	-24.6%	-98.5*	-19.2%	?	?
O=C(CCCN1C(=O)/C(=C/c2ccccc2Cl)SC1=S)Nc1ccccn1	?	2.2%	-97.0*	?	0.0%	?
